# ChEMBL document CHEMBL4513216, “Probing the Open Global Health Chemical Diversity Library for Multistage-Active Starting Points for Next-Generation Antimalarials” (ACS Infect Dis, 2020)
# Out of some 69,000 compounds screened, about 8,600 (12%) showed an effect of 50% or more. Many of the other results were omitted from the sample, so strong results are more common in it than they were.
# System: Plasmodium berghei
# Test: Screen against P. berghei liver stage (PbLuc), transformed with Luciferase, at 10uM
# Assay type: functional, HepG2
# Details: tested at 10 uM
row,Structure (SMILES),INHIBITION [%]
1,c1cnn(CCNCc2ccc(N3CCCCC3)cc2)c1,-10.8
2,CCn1ncnc1CN1CCC(CNC(=O)c2cccnc2O)C1 (stereo not given),-11.3
3,Cc1noc(C(C)C)c1C(=O)NS(=O)(=O)c1ccc(Cl)cc1,-28.4
4,CCc1cccc(OCCCN(C)C(=O)CN2CCNC2=O)c1,17
5,CCCn1nc2c(cc1=O)CN(C(C)C(=O)Nc1nccs1)CC2 (stereo not given),29.4
6,CCCN1CCN(C(=O)Cn2nc(C(F)(F)F)c(Br)c2C2CC2)CC1,64.7
7,Cc1ccc(CN2CC[C@@H](NC(=O)c3cccnc3)[C@H](O)C2)o1,31.1
8,COc1cccc(N2CC3(CCN(c4cc(OC)ncn4)C3)CC2=O)c1 (stereo not given),34.6
9,O=c1ccc(-c2cccs2)nn1CN1CCN(C2CCS(=O)(=O)C2)CC1 (stereo not given),-4.52
10,COc1c(CNCCNC(=O)c2ccc(C)cc2)c(C)nn1C,52.7
11,OC(c1ccccn1)C1CCN(Cc2cc3n(n2)CCCNC3)CC1 (stereo not given),51.2
12,Cn1cccc1C(=O)N1CCc2ncnc(C3CC3)c2CC1,35.8
13,CCNC(=O)COc1cc(CC)c2c(C)nn(-c3ccc(C)cc3)c2n1,66.1
14,CC(NC(=O)CSCC(N)=O)c1ccc(Oc2ccccc2)cc1 (stereo not given),1.86
15,CNC(=O)C1CCCN(c2nc3c(-c4ccccc4)csc3c(=O)[nH]2)C1 (stereo not given),11.6
16,CN(C)CCN1CCC2(CCN(C(=O)c3cccc(F)c3)CC2)C1=O,0.112
17,CN(Cc1nnn(CC2CC2)n1)C(=O)c1ccccc1,1.74
18,Cc1cccc(C(C(=O)NCc2nc(-c3cccnc3)no2)N(C)C)c1 (stereo not given),15.3
19,CN(C)c1cc(C(F)(F)F)nc(N2CCCC2c2ccccn2)n1 (stereo not given),-84.3
20,Cc1csc2cc(C(=O)NC3CC3)cnc12,-82.4
21,CO[C@@H]1CCN(Cc2cnn(C)c2)[C@@H]2CN(Cc3ccco3)C[C@@H]21,7.11
22,CCCN1CCC(NC(=O)c2csc(C)c2-c2ccccc2)CC1,81.5

row,Structure (SMILES),INHIBITION [%]
1,O=C(NC1CCN(c2ccc(-c3ccccc3F)nn2)C1)c1ccc[nH]1 (stereo not given),12.4
2,COc1cccc(C2CCCN2CCCNS(C)(=O)=O)c1 (stereo not given),15.3
3,CC(C)c1nc(CN2CCOC(Cn3cccn3)C2)no1 (stereo not given),-38.7
4,Cc1cc(NC(C)Cc2cccs2)n2nccc2n1 (stereo not given),42.1
5,Fc1cccc(Cc2cncc(C3CCCN3C3CCOCC3)n2)c1 (stereo not given),41.1
6,CCN(CC)c1nc2ccsc2c(=O)n1CCC(=O)NCc1cccs1,30.2
7,Cc1cc(CN2CCN(C(=O)CCc3ccco3)CC2)on1,14
8,CN(C(=O)c1cccc(Cl)c1)C1CCN(c2ccccn2)CC1,31.3
9,Cc1cc(C)n(Cc2cc(C(=O)N3CCCC3c3nccs3)n[nH]2)n1 (stereo not given),10.7
10,Cc1cc(C)n(CC(=O)Nc2cc(-c3ccncc3)[nH]n2)n1,5.94
11,CCc1nc2c(N3CCC4(CC3)CC(=O)N(CC)C4)ncnc2o1,26.8
12,CN(C)C(=O)C1CCC2(CCN(C(=O)Nc3ccc(F)cc3)CC2)O1 (stereo not given),31.2
13,CC(C)C(=O)N1CCc2onc(C(=O)NCCN(C)C)c2C1,39.4
14,CCCC1c2cccn2CCN1S(=O)(=O)N1CCOCC1 (stereo not given),1.65
15,COc1ccc(CN2CC3(CCNCC3)CCC2=O)c(F)c1F,22.9
16,CC1CN(C(=O)c2ccnc(-n3cncn3)c2)c2ccccc2S1 (stereo not given),-40.7
17,O=C1CCC2(CCN(Cc3cscn3)CC2)CN1CC1CCCO1 (stereo not given),-23.5
18,COCCS(=O)(=O)N(Cc1cscn1)c1ccccc1,22.8
19,CCN(CC)S(=O)(=O)N1CC[C@H](c2ccccc2)[C@@H]2[C@H]1CCCCN2C,73.1
20,O=C(Cn1nc(-c2ccc(F)cc2)oc1=O)NCc1ccccc1F,-69.9
21,CN1C(=O)COc2ccc(NC(=O)CCc3nc4cccnc4[nH]3)cc21,39.7
22,Nc1nc2c(c(NCC(c3cccnc3)N3CCOCC3)n1)CCCC2 (stereo not given),-21.3

row,Structure (SMILES),INHIBITION [%]
1,C[C@@H]1CN(CC(C)(C)N2CCCCC2)CC[C@@]1(O)C1CC1,71.3
2,COc1ccc(S(=O)(=O)Nc2cnc(N(C)C)nc2)cc1,40.6
3,O=C(NCCCO)c1nnsc1-c1ccccc1,46.6
4,O=C(CCn1c(C(F)(F)F)cc2cccnc21)N1CCCC1,12.3
5,CC(C)CCc1nc(CN2CCOC(Cn3cncn3)C2)cs1 (stereo not given),36.1
6,COc1ccccc1CNc1ccc2nncn2n1,-33.8
7,COCCC(=O)N1CCN(CC2CC2)c2ccccc21,14.9
8,CC(C)C1CCN(C(=O)NCC(=O)N(C)CC(F)(F)F)CC1,34.2
9,COCCC(=O)N1CC2(CCN(Cc3cccc(Cl)c3)CC2)C1,15.9
10,Cc1cc(C)c(CNC(=O)N(C)Cc2ccc3c(c2)OCO3)c(=O)[nH]1,51.1
11,Cc1nnc(SCC(=O)NCc2ccc3c(c2)CCC(=O)N3)n1C,58.2
12,CSCC(=O)NS(=O)(=O)c1ccc2c(c1)OCCO2,8.315
13,Cc1cnccc1CN(C)C1CCN(c2ncnc3[nH]cnc23)CC1,48.9
14,CS(=O)(=O)Cc1nc(CN2CC=C(c3ccccc3)CC2)cs1,27.6
15,Cc1cnc(C(=O)NC(COCC(C)C)c2ccco2)cn1 (stereo not given),36.1
16,CN(C)C(=O)COCC1CN(S(C)(=O)=O)Cc2ncn(C)c21 (stereo not given),38.2
17,O=C(Nc1cccc(Cn2cccn2)c1)N1CCCC(N2CCCC2)C1 (stereo not given),16.2
18,Cc1cc(-c2cnc(N3CCCCCC3)nc2-c2cccnc2C)on1,59.3
19,O=C(NCC1CCCO1)c1nc2c(s1)CCCN2CC1CC1 (stereo not given),-14.2
20,O=C(N[C@@H]1CN(Cc2ccccc2)C[C@@H]2CCCO[C@@H]21)C1CC1,6.38
21,CNS(=O)(=O)c1cccc(CNc2cc(C(F)(F)F)ccn2)c1,45.4
22,Cc1nc(CN(C)C2CCN(Cc3nc4ccccc4s3)C2)no1 (stereo not given),60

row,Structure (SMILES),INHIBITION [%]
1,O=C(CC1=CCCCC1)Nc1ncn(CC(=O)N2CCCCCC2)n1,-18.4
2,Cc1ccccc1OC1CCN(CC(=O)Nc2cnn(C)c2C)CC1,33.2
3,CS(=O)(=O)NC1CCN(Cc2coc(-c3ccc(Cl)cc3)n2)CC1,79.5
4,O=C(c1ccnc(C2CCNCC2)c1)N1CCCOCC1,42.6
5,CNC(=O)c1ccc2c(OC)n(C)nc2c1,20.7
6,CCc1[nH]c2c(CNC(=O)C3CCS(=O)(=O)CC3)cc(C)cc2c1C,48.5
7,Cc1ccsc1CN(C)Cc1ncccc1C(=O)O,68.3
8,Cc1cnc(C(=O)N[C@H]2CN(CCS(C)(=O)=O)C[C@@H]2C2CC2)cn1,53.9
9,Cc1ncsc1CN1CCn2nc(CCC(=O)N3CCCC3)cc2C1,14.9
10,N[C@H]1CCCN(C(=O)c2cnc(COc3ccccc3)nc2O)C1,-58
11,Cc1nc(CN(C)C2CCN(CCn3cc(C#N)cn3)C2)no1 (stereo not given),53.9
12,O=C(c1ccc(-c2cnco2)cc1)N1CCC(Nc2cccnn2)CC1,-46.2
13,CCOCC1CN(C2CCCC2)Cc2cnn(CC3CCOCC3)c21 (stereo not given),58.8
14,CN1CC(=O)N(c2cnn(C)c2)CC12CCN(Cc1cccnc1)C2 (stereo not given),39.8
15,O=C(NCCN1CCOCC1)c1scnc1Cl,23.7
16,Cc1cc(Nc2cnccn2)cc(C2CCCN2)n1 (stereo not given),21.7
17,Cn1cc(CC(=O)N2CCCC(c3ccn[nH]3)C2)cn1 (stereo not given),5.11
18,COc1ccc(S(=O)(=O)NCC(O)c2sccc2C)cc1Cl (stereo not given),51.7
19,Cc1nn(C)c2nc(N(Cc3nccs3)C3CC3)sc12,33.2
20,COCCCNC(=O)Nc1ccc(-n2cncn2)c(C(F)(F)F)c1,-37.55
21,CCn1cc2c(n1)C(COC)CN(C(=O)CCOc1ccccc1)C2 (stereo not given),-37.9
22,COc1cc(C(=O)N2CCCC(c3cc(C)[nH]n3)C2)ccc1C (stereo not given),24

row,Structure (SMILES),INHIBITION [%]
1,O=C(NC1CCCN(Cc2c(F)cccc2F)C1)c1cc[nH]n1 (stereo not given),32.2
2,CN(C)[C@@H]1CCN(C(=O)c2ccccn2)[C@H]1Cc1cnn(C)c1,20.6
3,CN(Cc1ccco1)C(=O)c1cccc(N2CCCC2=O)c1,-27.9
4,COCCC1COC2(CCN(C(=O)c3ccncc3)CC2)C1 (stereo not given),74.2
5,Cc1cccc(C(=O)NCc2ccc(N3CCCCCC3)nc2)n1,87.3
6,OC(COCc1cccs1)Cn1cc(Br)cn1 (stereo not given),-28.4
7,Cc1ccc(C(=O)N2C[C@H](N3CCOCC3)[C@@H]3OCCC[C@@H]32)cn1,50.3
8,O=c1oc(-c2ccc(F)cc2)nn1CN1CCCCC1,23.7
9,Cc1nc(CCN2CCC(Oc3ccccc3F)CC2)cs1,42.5
10,CC(NCc1ccccc1O)c1ccc(-n2ccnc2)cc1 (stereo not given),61.9
11,O=C(c1ccoc1)N1CCOC2(COCCN(c3ncccn3)C2)C1 (stereo not given),46.6
12,COc1ccc(CNc2c(C)cnc3c2c(=O)n(C)c(=O)n3C)cc1,9.79
13,Cc1cc(C)cc(C(=O)Nc2cccc(CN3CCCC3C(N)=O)c2)c1 (stereo not given),56
14,CC(C)Cc1nc(CN(C)CCOc2ccccc2F)no1,34.7
15,O=C(c1cc(C2CC2)nc2onc(-c3ccccc3)c12)N1CC[C@H](O)C1,28.5
16,O=C(NCCn1nc(C2CCNC2)c2cccnc21)c1ccccc1 (stereo not given),-11.7
17,COCC(=O)N1CCCC(c2cccc(-n3ccnc3)n2)C1 (stereo not given),36.7
18,OC1(c2ccc(F)cc2)CCN(Cc2ccccc2N2CCCC2)CC1,43.4
19,COc1ccccc1CN(CC1CCCO1)C(=O)c1ccc(F)cn1 (stereo not given),5.23
20,c1cncc(N2CCC(c3ccncc3)CC2)c1,26.221
21,CNC(=O)[C@@H]1C[C@@H](N)CN1C1CCN(c2ccccc2F)CC1,61
22,CNc1cc(C2CN(C(=O)c3cscn3)CCO2)nc(C)n1 (stereo not given),26.7
